Screening results: PubChem BioAssay, The Scripps Research Institute Molecular Screening Center
The sample as a whole holds a higher share of hits than the screen did.
TbREL1 primary – TbREL1 inhibition, primary screen; TbREL1 RNA ligation, FRET fluorescence; inhibition, % at 9.66 µM; actives 0.49% (n = 89,000); AID 1117264;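 active means inhibition above the mean inhibition across all screened compounds plus 3 SD, cut at about 11% in these data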
Target sequence (P86926 whole entry, looked up): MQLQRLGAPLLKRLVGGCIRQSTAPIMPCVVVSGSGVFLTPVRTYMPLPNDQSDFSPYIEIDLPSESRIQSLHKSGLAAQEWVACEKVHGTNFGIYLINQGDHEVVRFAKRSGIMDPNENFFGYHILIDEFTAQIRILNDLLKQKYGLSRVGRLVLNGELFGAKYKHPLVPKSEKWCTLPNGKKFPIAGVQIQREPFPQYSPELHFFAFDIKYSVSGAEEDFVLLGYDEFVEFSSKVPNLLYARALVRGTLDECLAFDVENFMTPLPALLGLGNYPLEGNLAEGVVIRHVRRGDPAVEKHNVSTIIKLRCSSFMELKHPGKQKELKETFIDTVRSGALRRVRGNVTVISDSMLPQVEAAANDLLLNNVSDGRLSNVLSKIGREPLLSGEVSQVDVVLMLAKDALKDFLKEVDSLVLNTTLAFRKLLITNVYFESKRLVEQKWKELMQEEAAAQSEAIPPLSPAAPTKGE
TbREL1 conf – TbREL1 inhibition, confirmation; shares compounds with TbREL1 primary; TbREL1 RNA ligation, FRET fluorescence; inhibition, % at 9.66 µM; actives 37% (n = 390);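 active means mean inhibition across replicates above a set limit taken from the earlier primary screen, cut at about 11% in these data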
Each line names hits and unclear results; the compound was inactive in the other large screens (follow-up assays come after a bar, where shown).

O=C(NCCCO)c1ccc2nc(-c3ccco3)c(-c3ccco3)nc2c1	TbREL1 primary 11 | TbREL1 conf 19
CCN=C1NC(c2ccc(C(F)(F)F)cc2)C(C(=O)OC)=C(C)N1Cc1ccccc1C(F)(F)F (stereo unspecified)	TbREL1 primary 11 | TbREL1 conf 12
CCCN1C(=O)c2n[nH]c(C(C)C)c2C1c1cccc(C(F)(F)F)c1 (stereo unspecified)	none
COc1ccc(CN2C(=O)c3cccnc3C2Nc2cc(Cl)ccc2OC)cc1 (stereo unspecified)	TbREL1 primary 31.8 | TbREL1 conf 41.3
O=C(NC1(O)C(=O)c2ccccc2C1=O)c1ccccc1	TbREL1 primary 22.4 | TbREL1 conf 48.7
NS(=O)(=O)c1ccc(F)c(C(=O)O)c1	none
O=C(C[n+]1ccc2ccccc2c1)c1ccccc1	none
CCCNC(=O)c1ccc2nc(-c3ccccc3)c(-c3ccccc3)nc2c1	none
CCN1C(=NCc2cccc(Cl)c2)N[C@@H](c2cccc(F)c2)C(C(=O)OC)=C1C	none
Cc1ccc(C(C)C)c(OCCNCCc2ccccc2)c1	TbREL1 primary 13 | TbREL1 conf 15
O=C(/C=C/c1ccco1)Oc1cc(Br)cc(/C=N/NC(=O)c2ccccc2O)c1	none
Cc1cccc(CN2[C@@H](C)[C@H](c3ccccc3)Oc3cc(Br)ccc3S2(=O)=O)c1	none
CC(=O)Nc1sc2c(c1-c1nc3ccccc3s1)CCN(C(C)C)CC2	none
O=C(NCc1cccs1)C1CCC(CNS(=O)(=O)c2cccc3cccnc23)CC1 (stereo unspecified)	none
Cc1cccc(Cl)c1-n1nnnc1C1(C)CSCC(=O)N1Cc1ccc(F)cc1 (stereo unspecified)	none
COc1ccccc1C(=O)N1CCC2CCN(C(=O)c3ccccc3)C2C1 (stereo unspecified)	none
C=CCn1c(CCNC(=O)c2ccccc2F)nnc1SCC(=O)Nc1nc(C)cs1	none
CCCCC(=O)OCC(=O)Nc1ccc(OC(F)F)cc1	none
Cn1cccc1/C=C1\SC(=S)N(NC(=O)c2ccccc2)C1=O	none
Cc1ccc(-c2c(C(=O)NCC(C)C)oc(=O)c3ccccc23)cc1	none
CC(C)(C)NC(=O)Cn1c(=O)oc2ccc(Cl)cc21	TbREL1 primary 59.3 | TbREL1 conf inactive
CN(C)CCCNc1ncnc2oc(-c3ccccc3)c(-c3ccccc3)c12	TbREL1 primary 11.7 | TbREL1 conf inactive
COc1cccc(C(=O)Nc2ccc(F)c(F)c2F)c1	none
CCc1nc2ccc(C(=O)NCc3ccc4c(c3)OCO4)cn2c1N(CCC(C)C)CCN(C)C	none
COc1cc(O)c(C(CC(=O)N2CC(C)OC(C)C2)c2ccc3c(c2)OCO3)c(OC)c1 (stereo unspecified)	none
O=C(Nc1nc2c(s1)CCc1ccccc1-2)c1ccco1	none
CCOC(=O)[C@]12CCCC=C1N(Cc1ccc(OC)cc1)C(=O)[C@@H]2CC(=O)NCc1ccc(OC)c(OC)c1	none
CCN(CC)c1ccc(NC(=O)CSc2nnc(SCc3ccc(Cl)cc3)s2)cc1	none
COC(=O)[C@]12C[C@H](CC(=O)NCc3ccc(C)o3)C(=O)N(Cc3cccc4ccccc34)C1=C[C@H](COCc1ccccc1)O[C@@H]2C	none
COC(=O)[C@]12C[C@H](CC(=O)NCCCN3CCCC3=O)C(=O)N(Cc3ccc(Cl)cc3Cl)C1=C[C@H](C1CCCC1)O[C@@H]2C	none
Cc1cc(NC(=O)Cc2cn(C)c3ccccc23)ccc1Nc1cccnc1	none
O=C(Nc1ccccc1)Nc1nc2ncccn2c1-c1ccc(F)c(F)c1	none
CC(=O)NCCNC(=O)C1(C)Cc2c(-c3cccc(C(N)=O)c3)ccnc2O1 (stereo unspecified)	TbREL1 primary 14 | TbREL1 conf inactive
S=C(NCc1ccccc1)NCc1ccco1	none
COc1cccc(/C=C/C(=O)OCC(=O)c2ccc3c(c2)NC(=O)CO3)c1OC	none
Cc1ccccc1CN1CCCCC(NC(=O)c2ccc(COc3ccccc3)cc2)C1=O (stereo unspecified)	none
COc1ccc(CN2CCC(CNC(=O)Nc3ccc(C)c(F)c3)CC2)cc1	none
O=[N+]([O-])c1cncc2[nH]cnc12	none
O=C(COC(=O)C1CCC1)Nc1ccc(OC(F)F)cc1	none
C/C(=N\NC(=O)CNc1cccc(C)c1)c1ccc(Br)s1	none
O=C(CNc1nnnn1-c1ccccc1)N1CCCC1	none
COC(=O)[C@]12C[C@H](CC(=O)NCc3cccs3)C(=O)N(CCC3=CCCCC3)C1=C[C@H](C1CCCC1)O[C@@H]2C	none
COc1ccc(NC(=O)N(C)C[C@H]2OCCCC[C@@H](C)Oc3ccc(NC(=O)c4ccccc4)cc3C(=O)N([C@H](C)CO)C[C@@H]2C)cc1	none
CC(C)c1cc(C(=O)NCCc2ccccc2)no1	TbREL1 primary 11.4 | TbREL1 conf inactive
Nc1ccc(-c2nc3ccc(-c4nc5ccccc5o4)cc3[nH]2)cc1	none
